Screening results as filed in PubChem BioAssay.
Only some compounds are listed: those with a hit (about 5.7% of all), similar ones and a draw of the others.
ssDAF12 agonist – S. stercoralis DAF-12 nuclear receptor activators, primary screen, cell-based, luminescence, HEK293, GRIP1 co-expression, lit1-tk-luc. Nuclear hormone receptor DAF-12 (Strongyloides stercoralis). HEK293 ssDAF-12/GRIP1 lit1-tk-luc reporter; % of 3 µM dafachronic acid response. activation, % at 6.8 µM. 1% of 370,000 active. AID 652126, 2013;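 active means activation above the mean over all tested compounds plus 3 SD, cut at about 0.9% in these data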;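 further: 0% = DMSO-only wells and 100% = 3 µM delta7-dafachronic acid wells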
hcDAF12 agonist – H. contortus DAF-12 nuclear receptor activators, primary screen, cell-based, luminescence, HEK293, lit1-tk-luc reporter. HEK293 hcDAF-12 lit1-tk-luc reporter; 0% DMSO, 100% Δ7-dafachronic acid. activation, % at 6.8 µM. 1.4% of 370,000 active;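 active means activation above the mean of all tested compounds plus 3 SD, cut at about 5.5% in these data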;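 further: 100% = response to 3 µM Δ7-dafachronic acid high control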
hgDAF12 agonist – H. glycines DAF-12 receptor agonists, primary screen, cell-based, luminescence, HEK293, GAL4 fusion, UAS-luciferase; HEK293 GAL4-hgDAF12 UAS-luciferase reporter, agonist luminescence; normalized to butyrate control; activation, % at 6.8 µM; 1.8% of 370,000 active;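 active means activation above a cutoff set at the mean of all screened compounds plus 3 SD, cut at about 10% in these data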;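 further: 0% = DMSO wells and 100% = sodium butyrate wells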
DAX1 inh-1 – DAX1 (NR0B1) inhibitors on StAR promoter, primary screen, cell-based, luminescence, SF-1 (NR5A1), full-length DAX-1 | 1.1% of 370,000 active | AID 652010, 2013 | HEK293T StAR-luciferase reporter, SF-1/DAX-1 repression relief | inhibition, % at 6.8 µM;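 active means inhibition above the mean over all tested compounds plus 3 SD, cut at about 3.6% in these data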;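 further: 0% = DAX-1 cells with DMSO and 100% = cells lacking DAX-1 with DMSO; higher inhibition means more luminescence from relief of DAX-1 repression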
DAX1 inh-2 – DAX1 (NR0B1) inhibitors, primary screen, cell-based, HEK293, Gal4-DAX1, luciferase luminescence | Nuclear receptor subfamily 0 group B member 1 (Homo sapiens), P51843 | HEK293 Gal4-DAX1 luciferase reporter | inhibition, % at 6.75 µM | 0.99% of 340,000 active | AID 504766, 2011;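 active means inhibition above the mean over all tested compounds plus 3 SD, cut at about 4.2% in these data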;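 further: 0% = DAX1-transfected cells with DMSO and 100% = empty-vector control cells with DMSO; inhibition shows as a rise in luminescence from relieved DAX1 repression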
Target sequence (P51843 207-470 limits assumed): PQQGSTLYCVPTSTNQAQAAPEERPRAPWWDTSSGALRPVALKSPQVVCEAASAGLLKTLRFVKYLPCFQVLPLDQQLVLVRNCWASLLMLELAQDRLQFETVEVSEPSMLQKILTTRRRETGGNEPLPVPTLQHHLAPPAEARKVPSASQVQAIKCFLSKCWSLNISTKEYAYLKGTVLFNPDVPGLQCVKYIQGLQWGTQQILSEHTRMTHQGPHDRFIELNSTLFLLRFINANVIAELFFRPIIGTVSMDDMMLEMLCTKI
AHR activator – AHR activators, primary screen, cell-based, luminescence, luciferase reporter, human; AHR-responsive luciferase reporter cells; activation, % at 5 µM; Aryl hydrocarbon receptor (Homo sapiens), P35869; 2.5% of 320,000 active; AID 2796, 2010; in the data active means activation above about 47%;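 further: 0% = vehicle wells and 100% = reference agonist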
An asterisk follows results filed as active.

OCc1ccccc1Cn1ccnc1 was read as ssDAF12 agonist -1.8, hcDAF12 agonist 0.0, hgDAF12 agonist 0.7, DAX1 inh-1 -1.2 and DAX1 inh-2 0.6.
For CC(C)C[C@@H]1COc2cccc(NC3CC3)c2S(=O)(=O)N1 the results were ssDAF12 agonist -1.4, hcDAF12 agonist -2.4, hgDAF12 agonist -1.6 and DAX1 inh-1 -0.8.
Screening O=C(Nc1ccccc1C(=O)Nc1ccccc1)c1ccco1 returned ssDAF12 agonist -1.2, hcDAF12 agonist -1.1, hgDAF12 agonist -1.4, DAX1 inh-1 0.1, DAX1 inh-2 -0.7 and AHR activator 75.8*.
For COC(=O)[C@@]12CCCCC3=C1N(CCC3)C(=O)[C@H]2CC(=O)N1CCSCC1 the results were ssDAF12 agonist 1.5*, hcDAF12 agonist -1.1, hgDAF12 agonist 0.4 and DAX1 inh-1 -1.1.
C=CCN=C1NC(c2cccc(F)c2)C(C(=O)OC)=C(C)N1Cc1cccc(C(F)(F)F)c1 (stereo not drawn) was read as ssDAF12 agonist -1.2, hcDAF12 agonist -2.0, hgDAF12 agonist -2.7 and DAX1 inh-1 -0.2.
For O=C(CN1CCOc2ccccc21)NCc1ccccc1 the results were ssDAF12 agonist 0.2, hcDAF12 agonist 5.8*, hgDAF12 agonist 1.0, DAX1 inh-1 -0.5, DAX1 inh-2 0.3 and AHR activator 3.2.
Screening CC(C)(C)NC(=S)NNC(=O)c1ccc2ncccc2c1 returned ssDAF12 agonist 0.0, hcDAF12 agonist 3.9, hgDAF12 agonist 11.3*, DAX1 inh-1 3.8*, DAX1 inh-2 1.7 and AHR activator 7.5.
Screening Cc1cc(Oc2cccnc2)ccc1NC(=O)Cc1cn(C)c2ccccc12 returned ssDAF12 agonist -1.6, hcDAF12 agonist -0.1, hgDAF12 agonist -0.7 and DAX1 inh-1 -0.1.
Screening O=S(=O)(/N=C(/Nc1nc2ccccc2s1)c1ccccc1)c1ccc(F)cc1 returned ssDAF12 agonist 0.9*, hcDAF12 agonist 4.2, hgDAF12 agonist 10.7*, DAX1 inh-1 4.4* and DAX1 inh-2 6.4*.
For Cc1ccc(S(=O)(=O)C2(C(=O)Nc3ccc(C(C)C)cc3)CC2)cc1 the results were ssDAF12 agonist 1.0*, hcDAF12 agonist -1.3, hgDAF12 agonist 7.7, DAX1 inh-1 -0.3, DAX1 inh-2 -1.9 and AHR activator 4.9.
`CN(Cc1ccc(N(C)C)cc1)C(=O)c1cc2ccccc2o1` gave ssDAF12 agonist -0.9, hcDAF12 agonist 0.0, hgDAF12 agonist 1.9, DAX1 inh-1 0.0, DAX1 inh-2 2.6 and AHR activator 4.6.
`Cc1ccc(-c2csc3nc(-c4ccncc4)[nH]c(=O)c23)cc1` gave ssDAF12 agonist -1.8, hcDAF12 agonist -2.9, hgDAF12 agonist -3.0, DAX1 inh-1 -0.6, DAX1 inh-2 1.0 and AHR activator -2.8.
Screening CC(C)CN1CCC(=O)N([C@H](CO)c2ccccc2)CC1 returned ssDAF12 agonist -1.4, hcDAF12 agonist -0.7, hgDAF12 agonist 0.6, DAX1 inh-1 -0.1, DAX1 inh-2 1.5 and AHR activator 1.2.
Screening Cc1[nH]c2ccccc2c1Cc1nnc(SCC(N)=O)o1 returned ssDAF12 agonist -1.4, hcDAF12 agonist 5.1, hgDAF12 agonist 2.8, DAX1 inh-1 1.0, DAX1 inh-2 4.7* and AHR activator 15.0.
For Cc1cc(C)n(-c2ccc(OCC(=O)O)nn2)n1 the results were ssDAF12 agonist -1.4, hcDAF12 agonist -0.2, hgDAF12 agonist 2.2, DAX1 inh-1 0.9, DAX1 inh-2 0.6 and AHR activator -3.6.
